In the library only some 8% were active in any assay of this set; here they are far more common.
SW480 rerep: A quantitative high throughput screen for small molecules that induce DNA re-replication in SW480 colon adenocarcinoma cells | Potency, µM (doses to about 46.1 µM), without a hit: at the highest dose re-replication activation, actives largely listed as activators | SW480 DNA re-replication, Hoechst DNA content imaging, 48 h | hit rate 1.8% among 340,000 | AID 624297, 2012; note: % of control where 0% means no effect; nearly all actives have a fitted effect of over 55% in size
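Compounds, transferred as 23 nL by pin tool, were incubated with cells for 48 hr; DNA content per nucleus was then quantified by Hoechst staining and fluorescence plate imaging.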
HT1080 IDH1KD tx: qHTS for induction of synthetic lethality in tumor cells producing 2HG: qHTS for the HT-1080-IDH1KD cell line. HT-1080 IDH1 knockdown viability, ATP luminescence, 48 h. hit rate 2% among 360,000. Potency, µM (doses to about 46.1 µM), for the others: top-dose activity, negative = toxicity, hits mostly cytotoxic;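 note: 0% = DMSO wells and -100% = cell-free medium wells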
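IDH1KD HT-1080 cells, 750/well, RPMI + 5% FBS; compound pinned after 2 h settling; 48 h, 37 °C; CellTiter-Glo luminescence; % activity normalised to DMSO and no-cell wells; curves fitted, classed by r2 and efficacy.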
MCF10A rereplic: A quantitative high throughput screen for small molecules that induce DNA re-replication in MCF 10a normal breast cells; MCF 10A DNA re-replication, Hoechst nuclear intensity, 48 h; Potency, µM (series often up to 46.1 µM), without a hit: at the highest dose activity, positive = re-replication, hits mostly activators; hit rate 2.9% among 350,000; AID 624296, 2012; note: % of control where 0% means no effect; nearly all actives have a fitted effect of over 50% in size
HT1080-NT tox: qHTS for induction of synthetic lethality in tumor cells producing 2HG: qHTS for the HT-1080-NT fibrosarcoma cell line | HT-1080-NT fibrosarcoma viability, CellTiter-Glo ATP luminescence, 48 h | Potency, µM (series often up to 46.1 µM), inactives show at the highest dose activity, negative = less viability, usual class: cytotoxic | hit rate 1.6% among 360,000 | AID 686970, 2013;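 note: NT is the 2HG producing partner of a matched IDH1 knockdown line; 0% = DMSO-treated cells and -100% = media-only wells without cells; nearly all actives have a fitted effect of over 55% in size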
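A 48-hour cytotoxicity screen used HT-1080-NT cells plated 2 hours before compound delivery. ATP-based CellTiter-Glo luminescence measured viability, normalized to DMSO and no-cell controls.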
KB-V1 cytotox: qHTS assay for MDR1-selective chemotherapeutics: Primary screen using the drug-selected MDR subline cells KB-V1. KB-V1 MDR cells viability, CellTiter-Glo, 72 h. Potency, µM (doses to about 46.1 µM), most hits filed as cytotoxic. hit rate 3.4% among 400,000; note: % is set by controls: 0 for no effect and ±100 for the full control effect; nearly all actives have a fitted effect of over 60% in size
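Luminescent ATP read-out (CellTiter-Glo, 10 min) measures survival of drug-selected KB-V1 MDR cells after 72 h, 37 degrees C compound exposure. Medium: phenol-red-free DMEM, 10% FBS. Values from fitted concentration-response curves.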
KB-3-1 cytotox: qHTS assay for MDR1-selective chemotherapeutics: Primary screen using the parental adenocarcinoma cell KB-3-1; KB-3-1 viability, CellTiter-Glo ATP luminescence, 72 h; hit rate 1.4% among 400,000; Potency, µM (highest dose often 46.1 µM), usual class: cytotoxic; note: % is set by controls: 0 for no effect and ±100 for the full control effect; nearly all actives have a fitted effect of over 60% in size
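Screening of KB-3-1 cells (DMEM, 10% FBS, phenol-red free) ran from lowest to highest compound concentration; after 72 h at 37 °C viability was read luminescently and curves fitted.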
An asterisk follows results filed as active; i = inactive; ? = inconclusive; nt = no result shown; [ ] = another dose, or the depositor's remark. Calls come from the whole dose curve; as a rule, active = well fitted curve in the direction sought with a large enough effect; inconclusive = small, poorly fitted or top-dose-only effect, or another doubt; inactive = no such curve, though single readings can be large; an effect the other way counts as inactive or inconclusive. Potency is the fitted concentration of half-maximal effect.

SMILES | SW480 rerep | HT1080 IDH1KD tx | MCF10A rereplic | HT1080-NT tox | KB-V1 cytotox | KB-3-1 cytotox
COc1cccc(-c2ncc3ccccc3c2COC(=O)N(C)C)c1 | 1%[9.22 µM] | -3% | 5% | -3% | i | i
CCOC(=O)Nc1ccc2c(c1)N(C(=O)N1CCN(C)CC1)c1ccccc1CC2 | -1% | ? | -3% | ? | i | i
COc1cc(/C=N/NC(=O)c2cccc([N+](=O)[O-])c2)ccc1OC(=O)c1ccco1 | -1% | 0% | 1% | -9% | i | i
CC(NC(=O)c1cccc(Cn2cc([N+](=O)[O-])cn2)c1)c1ccc(C(C)(C)C)cc1 (stereo not drawn) | 0% | ? | ? | -1% | 21µM* | i
COc1cccc2c1C1COC3C4CC(C(=O)O)C(C(C2)N13)N4C (stereo not drawn) | ? | 7.3µM* | 2.6µM* | 5.8µM* | 16µM* | ?
Cc1cccc(N2CCN(C3C(=O)Nc4ccccc4-n4nnnc43)CC2)c1C (stereo not drawn) | nt | 10µM* | nt | ? | ? | ?
Cc1ccccc1NC(=O)c1cccc(NC(=O)c2ccco2)c1 | -12% | 10% | -2% | 8% | i | i
COc1cc(OC)c2c(C)cc(=O)oc2c1 | -16% | 0%[9.24 µM] | 17% | 0% | i | ?
COc1cc2c(cc1Cl)/C(=C\CCN(C)C)c1ccccc1S2 | ? | ? | ? | ? | 16µM* | ?
O=C(NC1CCCC1)c1cccc2c1C(=O)c1ccc(/C=C/c3ccccc3)cc1S2(=O)=O | 17% | 1% | 2% | 3% | i | ?
CCCN(CCC)CCNC(=O)c1cc2c(-c3ccc(Cl)cc3)nn(C)c2s1 | ? | -14% | ? | -18% | i | 16µM*
Cc1cccc(N(CC(=O)NC(C)(C)C)C(=O)CCC(=O)Nc2ccccn2)c1 | -1% | 10% | -2% | 10% | ? | i
Cc1ccc(OCCn2cc(/C(N)=N/O)c3ccccc32)cc1C | 5% | -23% | 9% | -17% | i | i
O=Cc1ccc(OC(=O)c2cccnc2)cc1 | -2% | 21% | ? | 21% | i | i
Cc1nc2nc(C)n(CCN3CCOCC3)c(=O)c2c(-c2cccc([N+](=O)[O-])c2)c1C(=O)CCCCCCCCCCN1CCC(c2ccccc2)(c2ccccc2)CC1 | 1% | 21µM* | ? | ? | 7.3µM* | ?
COC(=O)C1=CN(Cc2ccc(OC)c(OC)c2)C=C(C(=O)OC)C1c1cccc(OC)c1OC | ? | 0% | ? | -8% | i | i
O=C(/C=C/c1ccc(NC(=O)c2ccccc2-c2ccccc2C(=O)O)cc1)c1ccccc1 | 11% | ? | ? | ? | i | i
Cc1ccc(OCCOC(=O)c2cc(S(=O)(=O)N3CCCCC3)ccc2N2CCOCC2)cc1 | ? | ? | 13% | -1% | 2.9µM* | 4.6µM*
Cc1cn([C@H]2C[C@H](O)[C@@H](CO)O2)c(=O)[nH]c1=O | 3% | nt | 6% | nt | nt | nt
COCCCn1c(=N)c(C(=O)NCc2ccc3c(c2)OCO3)cc2c(=O)n3ccccc3nc21 | ? | 10% | 12% | -1% | ? | i
COc1ccc(C)cc1NC(=O)CN1C(=O)CCc2cc(S(=O)(=O)N3CCOCC3)ccc21 | nt | nt | nt | nt | i | i
C=CCn1c(N)c(C(=O)Nc2cccc(C)c2)c2nc3ccccc3nc21 | ? | ? | ? | -9% | 21µM* | i
COc1ccc(-c2coc3c(C(=O)NCc4ccc(F)c(F)c4)cccc23)c(C)c1 | nt | 13µM* | nt | 13µM* | ? | i
O=C(CSC1CN(C(c2ccccc2)c2ccccc2)C1)N/N=C/c1ccccc1 | -15% | 23µM* | ? | ? | i | i
COc1ccc(N(C(=O)c2ccc(Cl)cc2)S(=O)(=O)c2ccc(C)cc2)cc1 | nt | nt | nt | nt | ? | i
SMILES | SW480 rerep | HT1080 IDH1KD tx | MCF10A rereplic | HT1080-NT tox | KB-V1 cytotox | KB-3-1 cytotox
CC1CCCN(C(=O)COC(=O)c2ccc(=O)n(Cc3ccccc3)n2)C1 (stereo not drawn) | -5% | 10% | 2% | 2% | ? | i
Cc1ccc(C(=O)O/N=C/c2c(N3CCOCC3)n(C)c3ccccc23)cc1 | ? | 3.5µM* | ? | 4µM* | ? | ?
CCOC(=O)c1ccc(NC(=O)CCCn2nc(C)c3sc4ccccc4c3c2=O)cc1 | nt | nt | nt | nt | i | i
COc1ccc(/C=C(\C#N)C(=O)Nc2cc(C)c(Cl)cc2OC)cc1O | 10µM* | 4% | ? | 2% | i | 21µM*
c1ccc(CSc2nnc(Cc3ccccc3)o2)cc1 | 0% | 2% | 0% | 2% | i | i
COc1ccc(-c2ccc3c(c2)S(=O)(=O)c2cccc(C(=O)NC4CCCC4)c2C3=O)cc1OC | -16% | 5% | ? | 10% | i | i
CC(NC(=S)NCCc1ccccc1)C(c1cccs1)N1CCN(Cc2ccccc2)CC1 (stereo not drawn) | 21µM* | ? | ? | ? | i | ?
CCCCSc1ncnc2c1c(-c1ccccc1)cn2-c1cccc(F)c1 | nt | nt | nt | nt | i | i
CN(C)c1ccc2c(c1)OC(N)=C(C#N)C2c1cccc(F)c1 (stereo not drawn) | ? | 0.22µM* | 4.1µM* | 0.18µM* | ? | ?
C=C(C)C(=O)NNc1ccccc1 | ? | 21µM* | ? | 7.3µM* | i | i
CCCCOc1ccc(CONS(=O)(=O)c2ccc(NC(C)=O)cc2)cc1Cl | -1% | -6% | 21µM* | -6% | 15µM* | i
CC(=O)O/N=C/c1c(N2CCOCC2)n(C)c2ccccc12 | 1.8µM* | -28% | 20% | ? | i | i
CC1CCN(S(=O)(=O)c2ccc(NC(=O)CN3CCCC3)cc2)CC1 | -4% | -1% | 9.2µM* | -4% | i | i
CCOc1ccc(CCNc2ncnc3onc(-c4ccc(Cl)cc4)c23)cc1OCC | nt | nt | nt | nt | i | i
Cc1cccc2cc3c(N)c(C(=O)N4CCOCC4)sc3nc12 | 3.5µM* | ? | 4.1µM* | ? | 3.7µM* | 2.9µM*
COc1ccc(CC(=O)Nc2ccc(S(=O)(=O)Nc3ncccn3)cc2)cc1OC | 16µM* | 16% | -19% | -4% | i | i
COc1ccc(/C=C/C(=O)N(C)C2(C)CCS(=O)(=O)C2)cc1 (stereo not drawn) | 23µM* | 4% | 3% | 14% | i | i
CCCCN1C(=O)C(CC(=O)NCc2cccc3ccccc23)CC(C(=O)N2CCCCCC2)=C1C (stereo not drawn) | nt | -5% | nt | 0% | 9.2µM* | ?
CCCCCCCCCC[n+]1cccc2cc(Br)ccc21 | nt | nt | nt | nt | ? | 1.3µM*

Screening results deposited in PubChem BioAssay by National Center for Advancing Translational Sciences (NCATS).
